# Records with an inconclusive call do not appear. A call without a number means that no potency is given here. Activity calls are given as the source filed them. Calls come from the whole dose curve. Bridge positions count the residues as written; N and C are the ends. Square brackets hold non-standard residues; d marks the D form. Peptide text beside a SMILES is read from it. hArg = N=C(N)NCCCC[C@H](N)C(=O)O; Mpa = O=C(O)CCS
# Assay: p53 small molecule agonists, cell-based qHTS assay with rat liver microsomes: qHTS cell viability counter screen (AID 1963580); note: nearly all actives have a fitted effect of over 45% in size
# Conditions: p53RE-bla HCT-116 + rat microsomes, ATP viability, 16 h; series mostly up to 66 µM
# Source text: National Center for Advancing Translational Sciences [NCATS]
# Division of Preclinical Innovation [DPI]
# U.S. Environmental Protection Agency [EPA]
# National Institutes of Environmental Health Sciences [NIEHS]
# National Toxicology Program [NTP]
# U.S. Food and Drug Administration [FDA]
# p53, a tumor suppressor protein, is activated following cellular insult, including DNA damage and other cellular stresses. The activation of p53 regulates cell fate by inducing DNA repair, cell cycle arrest, apoptosis, or cellular senescence. The activation of p53, therefore, is a good indicator of DNA damage and other cellular stresses. The CellSensor p53RE-bla HCT-116 cell line contains a stably integrated beta-lactamase reporter gene under control of the p53 response elements. The activation of the reporter gene under culture conditions can be detected by fluorescence intensity. This cell line was used to screen the Tox21 10K compound library in the condition of presence of rat liver microsomes and to identify agonists that activate the p53 signaling pathway after in vitro metabolic activation (Ooka et al., Archive of Toxicology 96:1975-1987, 2022). The cytotoxicity of the Tox21 compound library against the p53 RE-bla HCT-116 cell line was tested in parallel by measuring the intra cellular ATP content in the same wells.
# Tox21 Assay Protocol Summary:
# The p53RE-bla cells were dispensed at 4,000cells/3ul/well in 1536-well black-clear bottom plates. After the assay plates were incubated at 37 C, 5% CO2 incubator for 5 hours, 23 nL of compounds dissolved in DMSO, positive controls or DMSO only was transferred to the assay plate. Following compound addition, 3 uL of rat liver microsomes (Molecular Toxicology, Boone, NC) at final concentration of 0.5 mg/mL and 1uL of B-Nicotinamide adenine dinucleotide 2'-phosphate (NADPH) at final concentration of 0.5 mg/mL were transferred to the assay plate. The plates were incubated at 37 C for 16 hours. 1 uL of LiveBLAzer detection mixture was added to each well and the plates were incubated at room temperature in the dark for 2 h. Fluorescence intensity at 460 and 530 nm emission and 405 nm excitation were measured by an Envision plate reader. For cell viability readout that measures cytotoxicity, 4 ul/well of CellTiter-Glo reagent was added into the assay plates using a Flying Reagent Dispenser. After 30 min incubation at room temperature, the luminescence intensity in the plates was measured using a ViewLux plate reader.
# Potency is the fitted concentration of half-maximal effect.
row,Structure (SMILES),Potency
1,CNc1ccc([N+](=O)[O-])cc1,inactive
2,CC/C=C1/OC(=O)c2ccccc21,inactive
3,Oc1ccc2ccccc2c1,inactive
4,CC(C)N(c1ccccc1)C(C)C,inactive
5,CO[C@H]1C=CO[C@@]2(C)Oc3c(C)c(O)c4c(O)c(c5c(c4c3C2=O)=NC2(CCN(CC(C)C)CC2)N=5)NC(=O)/C(C)=C\C=C/[C@H](C)[C@H](O)[C@@H](C)[C@@H](O)[C@@H](C)[C@H](OC(C)=O)[C@@H]1C,inactive
6,CCCCC(CC)COC(=O)COc1cc(Cl)c(Cl)cc1Cl (stereo not given),inactive
7,CCCCCOc1ccccc1/C(=C\SC)n1ccnc1,inactive
8,C#CC(O)C(CC)CCCC (stereo not given),inactive
9,CCCOC(=O)CCCCC(=O)OCCC,inactive
10,NCCc1cnc[nH]1,inactive
11,Cc1ccc2nc(-c3ccc(N)cc3)sc2c1S(=O)(=O)O,inactive
12,CCCCCC=CCC=CCCCCCCCC(=O)OCC,inactive
13,O=C(O)Cc1ccc(Cl)cc1Cl,inactive
14,C=Cc1c(C)c2cc3[nH]c(cc4nc(cc5nc(cc1[nH]2)C(C)=C5CCC(=O)O)C(CCC(=O)O)=C4C)c(C)c3C=C,inactive
15,CC(=O)OCC(=O)[C@@]1(O)CC[C@H]2[C@@H]3CCC4=CC(=O)CC[C@]4(C)[C@H]3C(=O)C[C@@]21C,inactive
16,N#C/C(=C1/SC[C@@H](c2ccc(Cl)cc2Cl)S1)n1ccnc1,inactive
17,NC(=O)[C@@H]1CSSCCC(=O)N[C@@H](CCCCN=C(N)N)C(=O)NCC(=O)N[C@@H](CC(=O)O)C(=O)N[C@@H](Cc2c[nH]c3ccccc23)C(=O)N2CCC[C@H]2C(=O)N1 ([Mpa][hArg]GDWPC-NH2; disulfide 1-7),inactive
18,Cc1cc2nc(N)sc2cc1C,inactive
19,CC(C)(C)c1cc(CCC(=O)OCC(COC(=O)CCc2cc(C(C)(C)C)c(O)c(C(C)(C)C)c2)(COC(=O)CCc2cc(C(C)(C)C)c(O)c(C(C)(C)C)c2)COC(=O)CCc2cc(C(C)(C)C)c(O)c(C(C)(C)C)c2)cc(C(C)(C)C)c1O,inactive
20,CO[Si](C)(OC)OC,inactive

row,Structure (SMILES),Potency
1,CCOC(=O)c1ccc(N(C)C)cc1,inactive
2,C=Cc1ccncc1,inactive
3,CCCCCCCCCCCCSC#N,inactive
4,O=C(O)COC(=O)Cc1ccccc1Nc1c(Cl)cccc1Cl,inactive
5,CC(C)COC(=O)/C=C/c1ccccc1,inactive
6,CC(C)CCCCCCOC(=O)C1CCCCC1C(=O)OCCCCCCC(C)C (stereo not given),inactive
7,CN(Cc1ccc(C(C)(C)C)cc1)Cc1cccc2ccccc12,inactive
8,COc1cc(Nc2c(C#N)cnc3cc(OCCCN4CCN(C)CC4)c(OC)cc23)c(Cl)cc1Cl,inactive
9,COc1ccccc1N1CCN(CC(O)COc2cccc3ccccc23)CC1 (stereo not given),inactive
10,Cc1ccc2c(c1)CCCN2,inactive
11,CC(=O)CC(=O)Nc1ccc(S(=O)(=O)O)cc1,inactive
12,C=C(C)c1cccc(C(=C)C)c1,inactive
13,CC(=O)N[C@@H](CCC(=O)O)C(=O)O,inactive
14,OC(CCN1CCCCC1)(c1ccccc1)C1CC2C=CC1C2 (stereo not given),inactive
15,N=C1N=C(N)c2cc3ccccc3cc21,45.8 µM (active)
16,NNc1nc(-c2ccc(N)cc2)cs1,inactive
17,CCN(CC)CCOc1ccc2c(c1)C(=O)c1cc(OCCN(CC)CC)ccc1-2,inactive
18,O=C(Oc1ccccc1)Oc1ccccc1,inactive
19,CCCC[N+](C)(CCCC)CCCC,inactive
20,CC1(CN2CCC(n3c(=O)[nH]c4ccccc43)CC2)OCc2ccccc2-n2cccc21 (stereo not given),inactive
